Source: the supplement of paper PMC7411054
Counter-ions that a name gives are not always drawn.

Columns and labels:
Conditions in all cases: treatment time: 24 h
A549-ACTB-RAB5A [1] = assay: lowest phenotypically active concentration; higher = less potent
Procedure, shortened: (§1)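 Phenotypic activity depended on meeting both a deviation and a reproducibility criterion. The fifteen gene-edited A549, HepG2 and WPMY1 reporter lines were treated at 0.3, 1, 3 or 9 µM for 24 h, four wells each, then imaged live with features normalised to solvent control wells. Deviation required ≥3 of 4 wells past the 95th percentile of control Euclidean distances, and reproducibility a median replicate Pearson correlation above the 95th percentile of non-replicates.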

A549-CANX-COX4 [2] = assay: as above
Procedure, shortened: as §1

A549-GM130-SQSTM1 [3] = assay: as above
Procedure, shortened: as §1

A549-TP53BP1-CLTA [4] = assay: as above
Procedure, shortened: as §1

A549-TUBA1B-RELA [5] = assay: as above
Procedure, shortened: as §1

A549-ACTB-RAB5A [6] = assay: phenotypically active (imaging signature differs from DMSO and reproducible) at any of 0.3-9 uM (binary (1 = active, 0 = inactive)); higher = active
Procedure, shortened: as §1

A549-CANX-COX4 [7] = assay: as above
Procedure, shortened: as §1

A549-GM130-SQSTM1 [8] = assay: as above
Procedure, shortened: as §1

A549-TP53BP1-CLTA [9] = assay: as above
Procedure, shortened: as §1

A549-TUBA1B-RELA [10] = assay: as above
Procedure, shortened: as §1

HepG2-ACTB-RAB5A = assay: as above
Procedure, shortened: as §1

HepG2-CANX-COX4 = assay: as above
Procedure, shortened: as §1

HepG2-GM130-SQSTM1 = assay: as above
Procedure, shortened: as §1

HepG2-TP53BP1-CLTA = assay: as above
Procedure, shortened: as §1

HepG2-TUBA1B-RELA = assay: as above
Procedure, shortened: as §1

WPMY1-ACTB-RAB5A = assay: as above
Procedure, shortened: as §1

WPMY1-CANX-COX4 = assay: as above
Procedure, shortened: as §1

WPMY1-GM130-SQSTM1 = assay: as above
Procedure, shortened: as §1

WPMY1-TP53BP1-CLTA = assay: as above
Procedure, shortened: as §1

WPMY1-TUBA1B-RELA = assay: as above
Procedure, shortened: as §1

SMILES	lowest phenotypically active concentration (A549-ACTB-RAB5A [1])	lowest phenotypically active concentration (A549-CANX-COX4 [2])	lowest phenotypically active concentration (A549-GM130-SQSTM1 [3])	lowest phenotypically active concentration (A549-TP53BP1-CLTA [4])	lowest phenotypically active concentration (A549-TUBA1B-RELA [5])	phenotypically active (A549-ACTB-RAB5A [6])	phenotypically active (A549-CANX-COX4 [7])	phenotypically active (A549-GM130-SQSTM1 [8])	phenotypically active (A549-TP53BP1-CLTA [9])	phenotypically active (A549-TUBA1B-RELA [10])	phenotypically active (HepG2-ACTB-RAB5A)	phenotypically active (HepG2-CANX-COX4)	phenotypically active (HepG2-GM130-SQSTM1)	phenotypically active (HepG2-TP53BP1-CLTA)	phenotypically active (HepG2-TUBA1B-RELA)	phenotypically active (WPMY1-ACTB-RAB5A)	phenotypically active (WPMY1-CANX-COX4)	phenotypically active (WPMY1-GM130-SQSTM1)	phenotypically active (WPMY1-TP53BP1-CLTA)	phenotypically active (WPMY1-TUBA1B-RELA)
NCC(=O)Nc1ccc(-n2nc(C(F)(F)F)cc2-c2ccc3c(ccc4ccccc43)c2)cc1	1 µM	1 µM	1 µM	1 µM	1 µM	1 (active)	1 (active)	1 (active)	1 (active)	1 (active)	1 (active)	1 (active)	1 (active)	1 (active)	1 (active)	1 (active)	1 (active)	1 (active)	1 (active)	1 (active)
O=C(Nc1cccc(Br)c1)c1cccc(S(=O)(=O)N2CCCCCC2)c1	–	–	–	–	–	0 (inactive)	0 (inactive)	0 (inactive)	0 (inactive)	0 (inactive)	0 (inactive)	0 (inactive)	0 (inactive)	0 (inactive)	0 (inactive)	0 (inactive)	0 (inactive)	0 (inactive)	0 (inactive)	0 (inactive)
O=C1NC(=O)C(c2ccccc2[N+](=O)[O-])=C1Nc1ccc(O)c(Cl)c1	9 µM	9 µM	9 µM	9 µM	9 µM	1 (active)	1 (active)	1 (active)	1 (active)	1 (active)	1 (active)	1 (active)	1 (active)	1 (active)	1 (active)	1 (active)	0 (inactive)	0 (inactive)	0 (inactive)	0 (inactive)
COc1nc(N)nc2c1ncn2[C@@H]1O[C@H](CO)[C@@H](O)[C@@H]1O [Nelarabine]	9 µM	–	–	–	–	1 (active)	0 (inactive)	0 (inactive)	0 (inactive)	0 (inactive)	0 (inactive)	0 (inactive)	0 (inactive)	0 (inactive)	0 (inactive)	0 (inactive)	0 (inactive)	0 (inactive)	0 (inactive)	0 (inactive)
COc1cc(N2CCC(O)CC2)ccc1Nc1cc(Nc2ccccc2S(=O)(=O)C(C)C)c2cc[nH]c2n1 [Mps1-IN-1 dihydrochloride]	9 µM	9 µM	9 µM	9 µM	9 µM	1 (active)	1 (active)	1 (active)	1 (active)	1 (active)	1 (active)	1 (active)	1 (active)	1 (active)	1 (active)	1 (active)	1 (active)	1 (active)	1 (active)	0 (inactive)
CCCC(=O)O[C@]1(C(=O)COC(C)=O)CC[C@H]2[C@@H]3C[C@H](F)C4=CC(=O)C=C[C@]4(C)[C@@]3(F)[C@@H](O)C[C@@]21C [difluprednate]	≤ 0.3 µM	≤ 0.3 µM	≤ 0.3 µM	≤ 0.3 µM	≤ 0.3 µM	1 (active)	1 (active)	1 (active)	1 (active)	1 (active)	0 (inactive)	0 (inactive)	0 (inactive)	0 (inactive)	0 (inactive)	0 (inactive)	0 (inactive)	0 (inactive)	0 (inactive)	0 (inactive)
CC(=O)c1ccc(S(=O)(=O)NC(=O)NC2CCCCC2)cc1 [acetohexamide]	–	–	–	–	–	0 (inactive)	0 (inactive)	0 (inactive)	0 (inactive)	0 (inactive)	0 (inactive)	0 (inactive)	0 (inactive)	0 (inactive)	0 (inactive)	0 (inactive)	0 (inactive)	0 (inactive)	0 (inactive)	0 (inactive)
CO[C@H]1C[C@@H]2CC[C@@H](C)[C@@](O)(O2)C(=O)C(=O)N2CCCC[C@H]2C(=O)O[C@H]([C@H](C)C[C@@H]2CC[C@@H](OC(=O)C(C)(CO)CO)[C@H](OC)C2)CC(=O)[C@H](C)C=C(C)[C@@H](O)[C@@H](OC)C(=O)[C@H](C)C[C@H](C)C=CC=CC=C1C [Temsirolimus]	≤ 0.3 µM	≤ 0.3 µM	≤ 0.3 µM	3 µM	≤ 0.3 µM	1 (active)	1 (active)	1 (active)	1 (active)	1 (active)	1 (active)	1 (active)	1 (active)	1 (active)	1 (active)	1 (active)	1 (active)	1 (active)	1 (active)	1 (active)
C[C@H]1COCCN1c1cc(C2(S(=O)(=O)C3CC3)CC2)nc(-c2ccc(NC(=S)NCCO)cc2)n1	≤ 0.3 µM	≤ 0.3 µM	≤ 0.3 µM	≤ 0.3 µM	≤ 0.3 µM	1 (active)	1 (active)	1 (active)	1 (active)	1 (active)	1 (active)	1 (active)	1 (active)	1 (active)	1 (active)	1 (active)	1 (active)	1 (active)	1 (active)	1 (active)
COc1cc2c(NC3CCN(C(C)C)CC3)nc(N3CCC(F)(F)CC3)nc2cc1OCCCN1CCCC1	≤ 0.3 µM	9 µM	≤ 0.3 µM	3 µM	≤ 0.3 µM	1 (active)	1 (active)	1 (active)	1 (active)	1 (active)	1 (active)	1 (active)	1 (active)	1 (active)	1 (active)	1 (active)	1 (active)	1 (active)	1 (active)	1 (active)
C=C1CN(Cc2ccc(C(=O)Nc3ccccc3N)cc2)C(=O)c2ccccc21	≤ 0.3 µM	≤ 0.3 µM	≤ 0.3 µM	≤ 0.3 µM	1 µM	1 (active)	1 (active)	1 (active)	1 (active)	1 (active)	1 (active)	1 (active)	1 (active)	1 (active)	1 (active)	1 (active)	1 (active)	1 (active)	1 (active)	1 (active)
COc1ccc(-c2cc3c(C)nc(N)nc3n([C@H]3CC[C@H](OCCO)CC3)c2=O)cn1	≤ 0.3 µM	≤ 0.3 µM	≤ 0.3 µM	≤ 0.3 µM	≤ 0.3 µM	1 (active)	1 (active)	1 (active)	1 (active)	1 (active)	1 (active)	1 (active)	1 (active)	1 (active)	1 (active)	1 (active)	1 (active)	1 (active)	1 (active)	1 (active)
CN1c2ccccc2C(=O)N2CCc3c([nH]c4ccccc34)[C@H]21 [Evodiamine]	1 µM	1 µM	1 µM	3 µM	1 µM	1 (active)	1 (active)	1 (active)	1 (active)	1 (active)	1 (active)	1 (active)	1 (active)	1 (active)	1 (active)	1 (active)	1 (active)	1 (active)	1 (active)	1 (active)
Cc1n[nH]c2ccc(-c3cncc(OC[C@@H](N)Cc4ccccc4)c3)cc12	≤ 0.3 µM	≤ 0.3 µM	≤ 0.3 µM	≤ 0.3 µM	≤ 0.3 µM	1 (active)	1 (active)	1 (active)	1 (active)	1 (active)	1 (active)	1 (active)	1 (active)	1 (active)	1 (active)	1 (active)	1 (active)	1 (active)	1 (active)	1 (active)
COc1cc(C)c(Sc2cnc(NC(=O)c3ccc(CNC(C)C(C)(C)C)cc3)s2)cc1C(=O)N1CCN(C(C)=O)CC1 (stereo unspecified)	1 µM	9 µM	3 µM	9 µM	1 µM	1 (active)	1 (active)	1 (active)	1 (active)	1 (active)	1 (active)	1 (active)	1 (active)	1 (active)	1 (active)	1 (active)	1 (active)	1 (active)	1 (active)	1 (active)
NC(=O)Nc1sc(-c2ccc(F)cc2)cc1C(N)=O	3 µM	3 µM	3 µM	9 µM	3 µM	1 (active)	1 (active)	1 (active)	1 (active)	1 (active)	1 (active)	1 (active)	1 (active)	1 (active)	1 (active)	1 (active)	1 (active)	1 (active)	1 (active)	1 (active)
CO[C@H]1C=CC=C(C)C(=O)NC2=CC(=O)C(NCCN(C)C)=C(C[C@@H](C)C[C@H](OC)[C@H](O)[C@@H](C)C=C(C)[C@@H]1OC(N)=O)C2=O [17-DMAG hydrochloride]	≤ 0.3 µM	≤ 0.3 µM	≤ 0.3 µM	≤ 0.3 µM	≤ 0.3 µM	1 (active)	1 (active)	1 (active)	1 (active)	1 (active)	1 (active)	1 (active)	1 (active)	1 (active)	1 (active)	1 (active)	1 (active)	1 (active)	1 (active)	1 (active)
Clc1ccc(C2(c3ccc(-c4cn[nH]c4)cc3)CCNCC2)cc1	≤ 0.3 µM	≤ 0.3 µM	≤ 0.3 µM	≤ 0.3 µM	≤ 0.3 µM	1 (active)	1 (active)	1 (active)	1 (active)	1 (active)	1 (active)	1 (active)	1 (active)	1 (active)	1 (active)	1 (active)	1 (active)	1 (active)	1 (active)	1 (active)
O=C(CCCCSc1nc(-c2ccc(-c3ccccc3)cc2)cc(=O)[nH]1)NO	≤ 0.3 µM	1 µM	≤ 0.3 µM	≤ 0.3 µM	≤ 0.3 µM	1 (active)	1 (active)	1 (active)	1 (active)	1 (active)	1 (active)	1 (active)	1 (active)	1 (active)	1 (active)	1 (active)	1 (active)	1 (active)	1 (active)	1 (active)
CNC1CCC2(C)C(=CCC3C2CCC24CN(C)C(C)C2CCC34)C1 (stereo unspecified) [Isoconessimine]	≤ 0.3 µM	9 µM	≤ 0.3 µM	1 µM	≤ 0.3 µM	1 (active)	1 (active)	1 (active)	1 (active)	1 (active)	1 (active)	1 (active)	1 (active)	1 (active)	1 (active)	1 (active)	1 (active)	1 (active)	1 (active)	1 (active)
